Screening data deposited in PubChem by several laboratories.
Mtb FBA inh – Mtb FBA enzyme inhibitors, primary screen, biochemical, fluorescence, strain H37Rv; 360,000 compounds, 2.3% hits; purified M. tuberculosis FBA, fluorescence read-out; Fructose-bisphosphate aldolase (Mycobacterium tuberculosis (strain ATCC 25618 / H37Rv)), …; inhibition, % at 1 µM
RecA intein inh – Mtb RecA intein splicing inhibitors, primary screen, biochemical, fluorescence, HTS | Protein RecA (Mycobacterium tuberculosis (strain ATCC 25618 / H37Rv)), P9WHJ3 | cell-free RecA intein splicing | inhibition, % (test concentration not listed) | 290,000 compounds, 0.75% hits | AID 2221, 2009; in the data active = inhibition above about 30%
Target sequence (P9WHJ3 whole entry, looked up): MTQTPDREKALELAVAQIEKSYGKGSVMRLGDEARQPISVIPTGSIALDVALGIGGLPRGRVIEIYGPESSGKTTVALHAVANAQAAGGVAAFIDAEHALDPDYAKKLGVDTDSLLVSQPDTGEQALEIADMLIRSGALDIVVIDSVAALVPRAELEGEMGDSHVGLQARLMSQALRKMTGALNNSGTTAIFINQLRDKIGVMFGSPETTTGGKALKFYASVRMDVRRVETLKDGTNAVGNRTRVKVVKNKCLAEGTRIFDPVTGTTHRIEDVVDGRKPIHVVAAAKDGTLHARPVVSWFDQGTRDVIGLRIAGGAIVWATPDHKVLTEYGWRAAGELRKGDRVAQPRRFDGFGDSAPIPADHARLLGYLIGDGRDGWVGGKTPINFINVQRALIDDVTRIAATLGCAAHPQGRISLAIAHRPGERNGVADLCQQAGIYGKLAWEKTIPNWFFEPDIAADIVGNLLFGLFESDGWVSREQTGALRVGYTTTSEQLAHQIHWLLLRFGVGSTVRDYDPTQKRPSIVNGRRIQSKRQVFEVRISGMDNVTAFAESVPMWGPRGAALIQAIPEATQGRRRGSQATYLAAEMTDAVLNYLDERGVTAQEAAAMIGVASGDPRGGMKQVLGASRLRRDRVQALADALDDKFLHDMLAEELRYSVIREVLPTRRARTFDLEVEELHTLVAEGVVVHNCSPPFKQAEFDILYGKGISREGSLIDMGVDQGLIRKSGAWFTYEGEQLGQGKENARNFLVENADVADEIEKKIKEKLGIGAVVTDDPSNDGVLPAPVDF
GDH-TPI counter-1 – GDH-TPI coupling enzyme inhibitors, primary screen, artefact control for M. tuberculosis FBA inhibitor project, biochemical, absorbance, full deck. 360,000 compounds, 1.2% hits. GDH-TPI coupled enzyme counterscreen, NADH absorbance. inhibition, % at 4.8 µM; in the data active = inhibition above about 30%
Mtb betalactam – beta-lactam sensitization of Mtb H37Rv, H37Rv | M. tuberculosis H37Rv growth with meropenem, percent inhibition | inhibition, % at 25 µM | 330,000 compounds, 0.27% hits | AID 434955, 2010; call rule not given here;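 also: growth measured after seven days incubation then overnight dye step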
CCHF vOTU inh – CCHFV vOTU protease inhibitors, primary screen, biochemical, Pep-AMC substrate, fluorescence; inhibition, % at 11.5 µM; 370,000 compounds, 0.55% hits; AID 651958, 2012; in the data active = inhibition above about 30%
Mtb FBA confirm – M. tuberculosis aldolase blockers, biochemical, fluorescence, strain H37Rv, confirmation | 5,600 compounds, 78% hits | purified M. tuberculosis FBA, fluorescence read-out | shares compounds with Mtb FBA inh | inhibition, % at 1 µM | AID 651616, 2012
GDH-TPI counter-2 – GDH-TPI coupling enzyme inhibitors, artefact control for M. tuberculosis FBA inhibitor project, biochemical, fluorescence, high throughput. shares compounds with Mtb FBA inh. GDH-TPI coupled enzyme counterscreen. inhibition, % at 1 µM. 5,600 compounds, 81% hits. AID 652141, 2013; in the data active = inhibition above about 10%
A number is an active result; i = inactive; ? = inconclusive; nt = no result shown; + = active, no number. Sampled rows, rich in hits. Any-hit rate of the full collection: about 4.2%. Rule as the data show it, unless noted: active = inhibition above about 27%; inactive = the rest.

SMILES	Mtb FBA inh	RecA intein inh	GDH-TPI counter-1	Mtb betalactam	CCHF vOTU inh	Mtb FBA confirm	GDH-TPI counter-2
COC(=O)[C@]12C[C@H](CC(=O)NCC3CCCCC3)C(=O)N(Cc3cccc4ccccc34)C1=C[C@H](C(C)(C)C)O[C@@H]2C	nt	nt	nt	nt	i	nt	nt
Cc1cc(C)c(-c2cc(C(F)(F)F)no2)c(=O)[nH]1	30	i	i	i	i	+	147
Oc1cc(Nc2cccnc2)cc2cccnc12	i	nt	i	i	i	nt	nt
Cc1cc(S(N)(=O)=O)c(N)c(S(N)(=O)=O)c1	29	i	i	i	i	+	+
CCN1CCN(Cc2c(O)ccc3c2O/C(=C\C=C\c2ccccc2OC)C3=O)CC1	i	i	i	i	i	nt	nt
COc1ccc(-c2cc(C(=O)OCC(=O)N3CCCC3)c3ccccc3n2)cc1	i	i	i	i	i	nt	nt
COc1cccc(-c2cc(C(=O)NC3CC3)c3ccccc3n2)c1	i	i	i	i	i	nt	nt
O=C(O)c1ccc(N/N=C/c2ccc3nccnc3c2)cc1	i	i	i	i	i	nt	nt
CC1(C)Oc2ccc3ccc(=O)oc3c2C[C@H]1O[C@@H]1O[C@H](CO)[C@@H](O)[C@H](O)[C@H]1O	55.1	nt	i	i	i	i	11.6
N#C/C(=C\c1cccs1)Sc1nc2ccccc2s1	101.0	i	i	i	i	i	i
CCO[C@H]1c2c(ccc3ccc(=O)oc23)OC(C)(C)[C@H]1O	34.7	nt	i	i	i	+	+
O=C1C2C3C=CC(C3)C2C(=O)N1Cc1ccccc1 (stereo not given)	i	i	i	i	i	nt	nt
N#Cc1c(SCC(=O)Nc2nccs2)sc2c(O)cc(=O)[nH]c12	i	nt	i	i	i	nt	nt
CN1C(=O)c2ccc(NC(=O)c3ccc(Cl)cc3Cl)cc2C1=O	37.5	i	i	i	i	95.1	70.0
CC(=O)N1c2ccccc2C(=O)NCC1C(=O)NC(C)(C)C (stereo not given)	nt	nt	nt	nt	i	nt	nt
COc1cccc(-c2nn(-c3ccc(F)cc3)cc2C(=O)NCC2CCCO2)c1 (stereo not given)	47.2	i	i	i	i	+	+
Cc1cc(=O)oc(C)c1C(=O)O	i	i	i	?	i	nt	nt
CN(CCC#N)C(=O)COC(=O)c1cc(Cl)cc(Cl)c1N	93	i	i	i	i	i	i
COc1ccc2nc(Nc3nc4cc5c(cc4s3)OCO5)sc2c1	57	i	i	i	i	+	+
CCn1c(=O)c2cc(C(=O)NC(C)C)sc2c2ccccc21	44	i	i	i	i	nt	+
C/C(C=NNC(=O)c1cc(-c2ccc(Cl)cc2)n[nH]1)=C\c1ccccc1	nt	nt	nt	nt	i	nt	nt
Cc1cc(=O)oc2cc(NC(=O)c3cc4ccccc4o3)ccc12	nt	i	nt	i	i	nt	nt
CC(=O)c1cc(-c2ccc([N+](=O)[O-])cc2)c(=O)n2c1CCC2	nt	nt	nt	nt	i	nt	nt
CCc1cc2c3c(c(=O)oc2cc1OCC(=O)OC)CCCC3	54	i	i	i	i	48	31
O=c1c2c(nc3c(-c4ccccc4)c[nH]n13)CCC2	42.6	i	i	i	i	59.0	37.8
SMILES	Mtb FBA inh	RecA intein inh	GDH-TPI counter-1	Mtb betalactam	CCHF vOTU inh	Mtb FBA confirm	GDH-TPI counter-2
CCOc1ccc(-c2nnc(-c3cccs3)o2)cc1	74.5	i	i	i	i	54.5	46.4
O=S(=O)(CCSc1nc2ccccc2o1)c1nc2ccccc2s1	i	i	i	i	i	nt	nt
CCCn1nc2cc(C(=O)NC3CCc4ccccc43)ccc2c1OCC (stereo not given)	40	i	i	i	i	71	64
c1ccc(-c2nc(NCC3CC3)nc3ccsc23)cc1	42	nt	i	nt	i	138	97
COCCCNC(=O)c1c(NC(=O)c2ccccc2)n(Cc2ccccc2)c2nc3ccccc3nc12	i	i	i	i	i	nt	nt
COC(=O)[C@]1(CNS(=O)(=O)c2ccc(F)cc2)CC(=O)N(C)[C@@H]1c1ccccc1	nt	nt	nt	nt	i	nt	nt
